Screening data deposited in PubChem BioAssay by National Center for Advancing Translational Sciences (NCATS).
This is a sample that favours compounds with a hit; in the whole collection about 3.9% have one here.
D1 PAM = Potentiators of Human D1 Dopamine Receptor: qHTS; HEK293 TREx D1 cells, calcium flux, dopamine EC20 potentiation; hit rate 0.036% among 360,000; potentiation, % at 10 µM; in the data active = potentiation above about 30%
D1 ag = Allosteric Agonists of the Human D1 Dopamine Receptor: qHTS | D(1A) dopamine receptor (Homo sapiens), P21728 | HEK293 T-REx D1 cells, calcium flux, agonist mode | activation, % at 2 µM | hit rate 1% among 360,000; in the data active = activation above about 30%
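Agonism was scored from calcium flux recorded over 180 s (1 read/s) after pintool compound addition, following a 10-cycle baseline. Cells were inducible force-coupled HEK293 TREx D1, plated overnight at 30 C and loaded with no-wash calcium dye.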
Eya2 phos inh = qHTS Assay for Inhibitors of the Phosphatase Activity of Eya2 | Protein phosphatase EYA2 (Homo sapiens), O00167 | recombinant Eya2, OMFP fluorescence dephosphorylation (OMFP is methylfluorescein phosphate) | Potency, µM (titrated, usually from 76.9 µM), most hits filed as inhibitors | hit rate 0.006% among 330,000 | AID 488837, 2010
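Eya2 protein (added as 0.2 uM solution) was preincubated with compound for 10 min at ambient temperature in 50 mM HEPES pH 7.5, 50 mM NaCl, 5 uM MgCl2, 0.05% BSA, 1 mM DTT. OMFP (added at 50 uM) then reacted 10 min; fluorescence read at 485/525 nm.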
D1 antagonist = Antagonist of Human D 1 Dopamine Receptor: qHTS. D(1A) dopamine receptor (Homo sapiens), P21728. HEK293 TREx D1 cells, calcium flux, dopamine EC80; active compounds read low. activity change, negative = inhibition, % at 10 µM. hit rate 3.2% among 360,000; in the data active = activity change below about -30%
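After overnight tetracycline induction at 30 C, force-coupled D1 HEK293 cells took up a no-wash calcium dye at room temperature. Compounds were added and monitored 180 s, and the response to EC80 dopamine was then recorded.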
USP2a inh = qHTS Assay for Inhibitors of Ubiquitin-specific Protease USP2a Using CHOP2 as the Reporter; Ubiquitin carboxyl-terminal hydrolase 2 (Homo sapiens), O75604; USP2 core, Ub-CHOP2 coupled fluorogenic reporter, 485/531; Potency, µM (highest dose often 38.3 µM), usual class: inhibitors; hit rate 0.01% among 330,000; AID 463254, 2010
Target sequence (O75604 whole entry, looked up): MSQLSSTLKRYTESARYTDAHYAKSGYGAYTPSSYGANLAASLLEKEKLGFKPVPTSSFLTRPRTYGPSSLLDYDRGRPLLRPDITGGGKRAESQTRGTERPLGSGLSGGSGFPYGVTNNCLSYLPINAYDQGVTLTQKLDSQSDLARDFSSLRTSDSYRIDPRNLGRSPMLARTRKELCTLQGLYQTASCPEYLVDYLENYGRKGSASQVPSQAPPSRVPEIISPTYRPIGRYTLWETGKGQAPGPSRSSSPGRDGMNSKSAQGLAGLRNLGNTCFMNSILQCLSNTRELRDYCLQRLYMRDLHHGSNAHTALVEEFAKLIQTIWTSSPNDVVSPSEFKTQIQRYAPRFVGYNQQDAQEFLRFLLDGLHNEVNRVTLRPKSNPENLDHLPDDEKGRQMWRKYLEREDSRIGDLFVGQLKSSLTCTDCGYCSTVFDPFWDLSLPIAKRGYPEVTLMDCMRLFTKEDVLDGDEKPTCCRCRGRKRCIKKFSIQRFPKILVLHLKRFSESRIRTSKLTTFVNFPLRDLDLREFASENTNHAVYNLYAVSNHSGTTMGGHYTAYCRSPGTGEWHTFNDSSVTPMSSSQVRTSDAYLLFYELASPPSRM
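Deubiquitinase activity read as fluorescence (485/531 nm) after Ub-CHOP2 cleavage activates the enterokinase reporter on its substrate; USP2 core 10nM, Ub-CHOP2 and substrate 25nM each, 30min compound preincubation then 60min RT; data normalized to NEM, curves fitted.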
GALK inhibitor = qHTS Assay for Inhibitors of Human Galactokinase (GALK). P51570. Purified GALK, Kinase-Glo residual ATP luminescence. Potency, µM (series often up to 57.5 µM), hits mostly inhibitors. hit rate 0.007% among 270,000. AID 1868, 2009
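Compounds were pin-transferred into ATP buffer (35 uM final), then GALK plus galactose (5 nM, 100 uM final) was added. After 1 h at room temperature, Kinase-Glo Plus was added and luminescence read after 10 min.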
Large screens that a line does not name were inactive. Unless noted, calls come from the whole dose curve; as a rule, active = well fitted inhibition curve with a large enough effect; inconclusive = small, poorly fitted or top-dose-only effect, or effect the other way; inactive = flat fitted curve, though single readings scatter.

Cn1cc(-c2cc3n(n2)CCC(=O)N3CCCC(=O)NCc2ccccc2Cl)c2ccccc21	D1 antagonist -48 (no result: Eya2 phos inh, USP2a inh, GALK inhibitor)
CCOc1ccc(NC(=O)CSc2nnnn2C2CCCC2)cc1	D1 ag 47 (no result: D1 PAM)
CCOc1ccccc1CN1CCN(Cc2[nH]c3ccccc3c2C)CC1CCO (configuration not stated)	D1 ag 56
COc1ccc(Oc2nc3c(c(=O)n(C)c(=O)n3C)n2Cc2ccccc2Cl)cc1	none (no result: Eya2 phos inh, USP2a inh, GALK inhibitor)
CCOC(=O)c1cccc(NC(=O)CCNS(=O)(=O)c2cccc3nonc23)c1	none
CN(C(=O)c1cc(S(=O)(=O)N2CCc3ccccc32)cn1C)C1CCCCC1	D1 antagonist -54.4 (no result: GALK inhibitor)
COCCCNC(=O)CSc1nc2cc3c(cc2c(=O)n1CCCCCC(=O)NCc1ccc2c(c1)OCO2)OCO3	none (no result: Eya2 phos inh, USP2a inh, GALK inhibitor)
COc1ccc(-c2noc(=O)n2Cc2ccccc2F)cc1	D1 antagonist -30.2
Cc1cccc(-c2noc(CN(C(C)C)S(=O)(=O)c3ccc(Br)cc3)n2)c1	D1 ag 34 (no result: Eya2 phos inh, USP2a inh, GALK inhibitor)
O=C(Nc1ccc2ccccc2c1)C(c1ccccc1)C1CCCC1 (configuration not stated)	none (no result: GALK inhibitor)
CCCc1nc2sc3ccccc3c(=O)c2c(=O)n1Cc1ccco1	D1 ag 80
COC(=O)c1ccc(C(=O)OC)c(NC(=O)c2c(-c3ccccc3)c(-c3ccccc3)nn(C)c2=O)c1	none (no result: Eya2 phos inh, USP2a inh, GALK inhibitor)
Cn1cc(CN(C(=O)Nc2ccc(Cl)c(Cl)c2)C2CCCCC2)c2ccccc21	D1 antagonist -47 (no result: Eya2 phos inh, USP2a inh, GALK inhibitor)
CCOC(=O)c1ccc(Nc2cc(C)nc(C)c2C(=O)OCC)cc1	none (no result: D1 antagonist)
COc1ccc(NC(=O)CCS(=O)(=O)c2cccc3nonc23)c(OC)c1	D1 antagonist -45
O=C(c1n[nH]c(=O)c2ccccc12)N1CCN(Cc2ccc3c(c2)OCO3)CC1	none
O=C(COc1ccc2ccccc2c1Br)N1CCCCC1	D1 antagonist -32
CCc1cccc(CC)c1N(COC)C(=O)Cn1c(C)nc2ccccc21	none (no result: Eya2 phos inh, USP2a inh, GALK inhibitor)
Cc1ccc(OCC(=O)Nc2ccc3c(c2)CCC3)c([N+](=O)[O-])n1	none
CCOc1ccccc1NC(=O)CN(c1ccc(OC)cc1OC)S(=O)(=O)c1ccccc1[N+](=O)[O-]	D1 antagonist -44.2
O=C(O)[C@H]1Cc2ccccc2CN1S(=O)(=O)c1ccc(F)cc1	none
CCOc1ccc(-n2c(SCC(N)=O)nc3c(oc4ccccc43)c2=O)cc1	none (no result: Eya2 phos inh, USP2a inh, GALK inhibitor)
CC1CCN(S(=O)(=O)N2CCC(C(=O)NCc3ccc4c(c3)OCO4)CC2)CC1	none (no result: GALK inhibitor)
O=C(CSc1ncc2c(n1)-c1cc(Cl)ccc1N(Cc1ccccc1)S2(=O)=O)NCc1ccccc1	none (no result: Eya2 phos inh, USP2a inh, GALK inhibitor)
Cc1cc(Nc2nc3ccccc3c3nnc(C)n23)ccc1Br	none (no result: Eya2 phos inh, USP2a inh, GALK inhibitor)
O=C(Cn1ncc2c(Cl)cccc21)NCc1cccc(Cl)c1	none (no result: Eya2 phos inh, USP2a inh, GALK inhibitor)
COc1ccc(C(=O)c2sc3nc(-c4ccccc4)ccc3c2N)cc1	D1 ag 158
O=C(CNC(=O)c1ccc(Cl)cc1Cl)OCc1ccccc1	D1 antagonist -31.9 (no result: GALK inhibitor)
Cc1ccc(-c2ccc(=O)n(CCC(=O)NCCc3ccccc3)n2)cc1	none (no result: Eya2 phos inh, USP2a inh, GALK inhibitor)
COc1cccc(NC(=O)Nc2ccc3snnc3c2)c1	D1 ag 37 (no result: Eya2 phos inh, USP2a inh, GALK inhibitor)
Cc1cc(C)nc(N2CCC(C(=O)O)CC2)n1	D1 antagonist -32
COc1ccc(CNC(=O)Cn2c(=O)n3nc(-c4ccc(OC)cc4)nc3c3ccccc32)cc1	none (no result: Eya2 phos inh, D1 antagonist, USP2a inh, GALK inhibitor)
Cc1ccc(N2CCN(C(=O)c3c(C)oc4ncn(CC(C)C)c(=O)c34)CC2)c(C)c1	none (no result: Eya2 phos inh, USP2a inh, GALK inhibitor)
